Results taken from PubChem BioAssay (NCATS).
Inconclusive results are not listed. Unmarked numbers belong to inactive results. Active and inactive are the calls of the source. The call rests on the fitted dose curve; in most records, active means well fitted inhibition curve with a large enough effect; inconclusive means small, poorly fitted or top-dose-only effect; inactive means no such curve, though single readings can be large or run the other way.

system: Zika virus NS2B-NS3 protease (unlinked complex); test: Primary screen GU Rhodamine qHTS for Zika virus inhibitors: Unlinked NS2B-NS3 protease assay (AID 1347159); conditions: Recombinant ZIKV NS2B-NS3 protease, Rhodamine110 substrate fluorescence; series mostly up to 107 µM; activity change, negative = inhibition: at the top concentration; further: nearly all actives have a fitted effect of over 60% in size
Outline: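 Enzyme 25 nM in Tris-HCl pH 8.0 + 0.01% Tween 20; compounds up to 114 microM, 15 min RT dark; + Rhod110 substrate 1.5 microM; read t0 and 15 min; delta fluorescence → % inhibition → 4-parameter Hill fit.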
On the % scale 0 is the no-effect control and ±100 the full control effect.

SMILES | activity change, negative = inhibition
C=C1CC[C@@H](O)[C@]2(C)CC[C@H]3C(=C)C(=O)O[C@@H]3[C@@H]12 | -15.6%
CCCC(CCC)C(=O)Nc1ccn([C@@H]2O[C@H](CO)[C@@H](O)C2(F)F)c(=O)n1 | -0.505%
COc1cc(O)cc(/C=C/c2cccc(O)c2)c1 | -25.8%
C=C1C(=O)O[C@@H]2[C@H]3C(C)=CC(=O)C3=C(C)[C@@H](OC(=O)/C(C)=C\C)[C@H](O)[C@@H]12 | 7.62%
Cc1cc(CS(=O)(=O)c2ccccc2)cc(OCc2ccc(CN3CCCC3CO)cc2)c1 (stereo not given) | 66.6%
Cc1nc(NC(=O)N2CCCC2C(N)=O)sc1-c1ccnc(C(C)(C)C(F)(F)F)c1 (stereo not given) | -3.54%
C=C1CC[C@@H]2[C@](C)(CO)[C@H](O)CC[C@@]2(C)[C@@H]1CC(=O)C1=CCOC1=O | -1.17%
CCNC1(C(N)=O)CCN(c2ncnc3c2nc(-c2ccccc2Cl)n3-c2ccc(Cl)cc2)CC1 | 23.7%
CCCC(=O)C1(c2ccccc2)CCN(C(=O)[C@@H](Cc2ccc(OC)cc2)NC(=O)[C@@H](N)Cc2cncn2C)CC1 | 81.4%
COc1c2c(c(C)c3c1C(=O)OC3)O[C@@]1(C)C[C@@H](OC(C)=O)[C@]34O[C@](OC)(CC[C@]3(C)[C@H]1C2)OC4(C)C | -19.2% [at 57.1 µM]
C=C1C(OC2OC(CO)C(O)C(O)C2O)CC2C(C)(C)C(O)CCC2(C)C1CC/C(C)=C\COC(=O)CC(=O)O (stereo not given) | 1.17% [at 32.5 µM]
COc1cc(C(C)=O)c(OC)c2c1OC(C)(C)C=C2 | 1.35%
O=c1nc(-c2ccccn2)sc2ccccc12 | -3.72%
CC(C)(O)c1ccc2c(c1)ncn2-c1cccc(-c2ccccc2C#N)c1 | -7.24%
CN1CCN(C2=Nc3ccccc3Nc3ccc(OS(=O)(=O)C(F)(F)F)cc32)CC1 | 8.62%
COc1ccc(C(=O)Nc2c(Cl)cncc2Cl)cc1OC1CCCC1 | 8.3%
C[C@@H]1CCCN1CCc1cc2cc(-c3ccc(C#N)cc3)ccc2o1 | 23.7%
CCCCC1CCC(c2nc(-c3ccncc3)no2)CC1 (stereo not given) | 11.4%
CC(O)C(C)n1ncn(-c2ccc(N3CCN(c4ccc(OCC5COC(Cn6cncn6)(c6ccc(Cl)cc6Cl)O5)cc4)CC3)cc2)c1=O (stereo not given) | 0%
C=C1C(=O)O[C@@H]2[C@H]1CC(=O)[C@H](C)[C@@](O)(C(=O)/C=C/C)[C@H]2OC(=O)C(C)CC (stereo not given in full) | 5.67%

SMILES | activity change, negative = inhibition
Cc1ccc(S(=O)(=O)NCc2ccc(C(=O)NCCN(Cc3ccccc3)C(C)C)cc2)cc1 | 3.71%
COc1ccc(C2(N(C)C(=O)c3ccc(NC(=O)c4ccco4)cc3)CCOCC2)cc1 | 14.2%
CCc1cc(C(N)=O)ccc1-n1nc(C(C)C)c2c(-n3cnc(-c4cnn(C)c4)c3)ccnc21 | 0%
N#Cc1cc(C2=Nc3ccc(Br)cc3NC(=O)C2)ccn1 | -1.66%
CC(C)C[C@@H](C(=O)N[C@@H](Cc1ccc(OCc2ccccc2)cc1)C(=O)NC(C)(C)C)N(C)Cc1ccc(C(C)(C)C)cc1 | 24.6%
O=C(c1ccccn1)N(Cc1cccs1)C1(C(=O)NC2CCCCC2)CCCCC1 | -3.3%
O=C(NCCN1CCC(n2c(=O)[nH]c3ccccc32)CC1)c1ccc2ccccc2c1 | 55.1%
C=CCCN1CCC2(CC1)CN(C(=O)c1c(F)cccc1F)c1ccc(Cl)cc12 | 22.8%
CN(CC1COCCO1)S(=O)(=O)Nc1ccc2ccc3ncc(-c4cnn(C)c4)cc3c(=O)c2c1 (stereo not given) | -17.1%
NS(=O)(=O)c1ccc(NC(=O)Nc2ccc(F)cc2)cc1 | -6.79%
C=C1C(=O)O[C@@H]2C3=C(C)CCC[C@]3(C)CC[C@@]12O | -18.5%
Cc1ccc(C)c(NS(=O)(=O)c2cc(C(=O)Nc3ccccc3-c3ccccc3)ccc2C)c1 | 6.6%
CC(C)n1cnc2c(-c3cnc(N)nc3)nc(N3CCOCC3)nc21 | -0.639% [at 57.1 µM]
CCC[C@H](N[C@H]1CCc2cc(F)cc(F)c2C1)C(=O)Nc1cn(C(C)(C)CNCC(C)(C)C)cn1 | 187%
COC(=O)C(Cc1ccc(OCCn2c(=O)sc3cc(C(=O)c4ccccc4)ccc32)cc1)C(=O)OC | 18.5%
CC(=O)NC(C(=O)O[C@H]1CCC(C)(C)[C@@H]2CC=C3C(=O)OCC3(O)[C@@]12C)C(C)C (stereo not given in full) | -4.13%
O=C(NCCN1CCC(n2c(=O)[nH]c3ccccc32)CC1)c1cc2cc(F)ccc2[nH]1 | 124%
Cc1nc(Nc2cnn(C3CCNCC3)c2)nc2c1N(C)C(=O)c1cc3ccccc3cc1N2C | 60%
C/C(=C\CO[C@@H]1O[C@H](CO[C@H]2OC[C@](O)(CO)[C@H]2O)[C@@H](O)[C@H](O)[C@H]1O)C(C)(C)O | 11.1% [at 57.1 µM]
C=CC(=O)N1CCCN(c2cc(NCCC(=O)O)nc(-c3ccccn3)n2)CC1 | -14.9%

system: Zika virus NS2B-NS3 protease (linked construct); test: Primary screen NINDS Rhodamine qHTS for Zika virus inhibitors (AID 1347160); conditions: purified NS2B-NS3 protease, Rhodamine110 substrate fluorescence; series mostly up to 57.1 µM; activity change, negative = inhibition: at the top concentration; further: nearly all actives have a fitted effect of over 55% in size
Outline: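 Enzyme (25 nM, linked NS2B-NS3) was preincubated 15 min with compound in 10 mM Tris-HCl pH 8.0, 0.01% Tween 20. Rhodamine110 substrate (1.5 microM) was then added and fluorescence read at start and after 15 min.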

SMILES | activity change, negative = inhibition | outcome
C=C1CC[C@@H](O)[C@]2(C)CC[C@H]3C(=C)C(=O)O[C@@H]3[C@@H]12 | -13.2% | 
CCCC(CCC)C(=O)Nc1ccn([C@@H]2O[C@H](CO)[C@@H](O)C2(F)F)c(=O)n1 | 3.55% | 
COc1cc(O)cc(/C=C/c2cccc(O)c2)c1 | 7.39% | 
C=C1C(=O)O[C@@H]2[C@H]3C(C)=CC(=O)C3=C(C)[C@@H](OC(=O)/C(C)=C\C)[C@H](O)[C@@H]12 | 12.3% [at 33.1 µM] | 
Cc1cc(CS(=O)(=O)c2ccccc2)cc(OCc2ccc(CN3CCCC3CO)cc2)c1 (stereo not given) | 73% | 
Cc1nc(NC(=O)N2CCCC2C(N)=O)sc1-c1ccnc(C(C)(C)C(F)(F)F)c1 (stereo not given) | 12.7% | 
C=C1CC[C@@H]2[C@](C)(CO)[C@H](O)CC[C@@]2(C)[C@@H]1CC(=O)C1=CCOC1=O |  | inactive [at 33.1 µM]
CCNC1(C(N)=O)CCN(c2ncnc3c2nc(-c2ccccc2Cl)n3-c2ccc(Cl)cc2)CC1 |  | inactive
CCCC(=O)C1(c2ccccc2)CCN(C(=O)[C@@H](Cc2ccc(OC)cc2)NC(=O)[C@@H](N)Cc2cncn2C)CC1 | 1.98% | 
COc1c2c(c(C)c3c1C(=O)OC3)O[C@@]1(C)C[C@@H](OC(C)=O)[C@]34O[C@](OC)(CC[C@]3(C)[C@H]1C2)OC4(C)C | -15.8% [at 33.1 µM] | 
C=C1C(OC2OC(CO)C(O)C(O)C2O)CC2C(C)(C)C(O)CCC2(C)C1CC/C(C)=C\COC(=O)CC(=O)O (stereo not given) | -0.312% [at 15.1 µM] | 
COc1cc(C(C)=O)c(OC)c2c1OC(C)(C)C=C2 | 19.2% | 
O=c1nc(-c2ccccn2)sc2ccccc12 | 13.6% | 
CC(C)(O)c1ccc2c(c1)ncn2-c1cccc(-c2ccccc2C#N)c1 | 5.55% | 
CN1CCN(C2=Nc3ccccc3Nc3ccc(OS(=O)(=O)C(F)(F)F)cc32)CC1 |  | inactive
COc1ccc(C(=O)Nc2c(Cl)cncc2Cl)cc1OC1CCCC1 | -14.1% | 
C[C@@H]1CCCN1CCc1cc2cc(-c3ccc(C#N)cc3)ccc2o1 | 159% | 
CCCCC1CCC(c2nc(-c3ccncc3)no2)CC1 (stereo not given) | 35.6% | 
CC(O)C(C)n1ncn(-c2ccc(N3CCN(c4ccc(OCC5COC(Cn6cncn6)(c6ccc(Cl)cc6Cl)O5)cc4)CC3)cc2)c1=O (stereo not given) | 23.1% | 
C=C1C(=O)O[C@@H]2[C@H]1CC(=O)[C@H](C)[C@@](O)(C(=O)/C=C/C)[C@H]2OC(=O)C(C)CC (stereo not given in full) | 20.3% [at 33.1 µM] | 

SMILES | activity change, negative = inhibition | outcome
Cc1ccc(S(=O)(=O)NCc2ccc(C(=O)NCCN(Cc3ccccc3)C(C)C)cc2)cc1 | 26.4% | 
COc1ccc(C2(N(C)C(=O)c3ccc(NC(=O)c4ccco4)cc3)CCOCC2)cc1 |  | inactive
CCc1cc(C(N)=O)ccc1-n1nc(C(C)C)c2c(-n3cnc(-c4cnn(C)c4)c3)ccnc21 | -14.5% | 
N#Cc1cc(C2=Nc3ccc(Br)cc3NC(=O)C2)ccn1 | 30% | 
CC(C)C[C@@H](C(=O)N[C@@H](Cc1ccc(OCc2ccccc2)cc1)C(=O)NC(C)(C)C)N(C)Cc1ccc(C(C)(C)C)cc1 |  | inactive
O=C(c1ccccn1)N(Cc1cccs1)C1(C(=O)NC2CCCCC2)CCCCC1 | 9.89% | 
O=C(NCCN1CCC(n2c(=O)[nH]c3ccccc32)CC1)c1ccc2ccccc2c1 |  | inactive
C=CCCN1CCC2(CC1)CN(C(=O)c1c(F)cccc1F)c1ccc(Cl)cc12 | 61.7% | 
CN(CC1COCCO1)S(=O)(=O)Nc1ccc2ccc3ncc(-c4cnn(C)c4)cc3c(=O)c2c1 (stereo not given) | -4.63% | 
NS(=O)(=O)c1ccc(NC(=O)Nc2ccc(F)cc2)cc1 | 11.6% | 
C=C1C(=O)O[C@@H]2C3=C(C)CCC[C@]3(C)CC[C@@]12O | -0.893% | 
Cc1ccc(C)c(NS(=O)(=O)c2cc(C(=O)Nc3ccccc3-c3ccccc3)ccc2C)c1 | -7.69% | 
CC(C)n1cnc2c(-c3cnc(N)nc3)nc(N3CCOCC3)nc21 | 21.8% [at 33.1 µM] | 
CCC[C@H](N[C@H]1CCc2cc(F)cc(F)c2C1)C(=O)Nc1cn(C(C)(C)CNCC(C)(C)C)cn1 | 143% | 
COC(=O)C(Cc1ccc(OCCn2c(=O)sc3cc(C(=O)c4ccccc4)ccc32)cc1)C(=O)OC | 4.53% | 
CC(=O)NC(C(=O)O[C@H]1CCC(C)(C)[C@@H]2CC=C3C(=O)OCC3(O)[C@@]12C)C(C)C (stereo not given in full) | 13.3% [at 33.1 µM] | 
O=C(NCCN1CCC(n2c(=O)[nH]c3ccccc32)CC1)c1cc2cc(F)ccc2[nH]1 | 283% | 
Cc1nc(Nc2cnn(C3CCNCC3)c2)nc2c1N(C)C(=O)c1cc3ccccc3cc1N2C | 178% | 
C/C(=C\CO[C@@H]1O[C@H](CO[C@H]2OC[C@](O)(CO)[C@H]2O)[C@@H](O)[C@H](O)[C@H]1O)C(C)(C)O | 15.7% [at 33.1 µM] | 
C=CC(=O)N1CCCN(c2cc(NCCC(=O)O)nc(-c3ccccn3)n2)CC1 | 8.41% | 
